Data published in PubChem BioAssay AID687028 (Broad Institute, 2013).
In all, about 1,400 compounds went through this assay and about 55 (4%) were called active. The rule behind the calls is not given here. The list is a sample of the results. Results with a measured potency or affinity are listed apart.

Assay: viability loss in A549 cells – cell-based, plate reader, cherry-pick samples, cytotoxicity control, dose response (AID 687028);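 note: cells incubated with compound for three days before reading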
Conditions: series mostly up to 19.5 µM; activity change, negative = toxicity: at the top concentration

SMILES | activity change, negative = toxicity
COc1ccc(OC)c(NC(=O)NNS(=O)(=O)c2ccc(C)cc2C)c1 | 10.2% (inactive)
Cc1ccc(C)c(NC(=O)CN2C(=O)C3CC=CCC3C2=O)c1 (stereo not given) | 2.15% (inactive)
CC1(C(=O)Nc2cccc(OC(F)(F)F)c2)Cc2c(-c3cccc(C(N)=O)c3)ccnc2O1 (stereo not given) | -15.9% (inactive)
CC1(C(=O)NCc2cccc(C(F)(F)F)c2)CCN1Cc1cc2ccccc2o1 (stereo not given) | 5.37% (inactive)
C[C@H](CO)N1C[C@H](C)[C@@H](CN(C)S(=O)(=O)c2cn(C)cn2)Oc2ccc(NC(=O)Nc3cccc4ccccc34)cc2CC1=O | 4.45% [at 21 µM] (inactive)
O=C(N[C@@H]1c2ccccc2CC[C@@H]1OCc1ccccc1)c1ccc(C(F)(F)F)cc1 | -0.699% (inactive)
CCCn1c(NCc2ccc(N(C)C)cc2)nc2ccccc21 | 3.28% (inactive)
COc1ccc(CNC(=O)COC(=O)CN2C(=O)NC3(CCCC3)C2=O)cc1 | 2.48% (inactive)
CCC(c1nnnn1-c1c(C)cccc1C)N1CCN(C/C=C/c2ccccc2)CC1 (stereo not given) | -4.93% (inactive)
O=C1CCCC(c2ccccc2)N1 (stereo not given) | 1.97% (inactive)
COc1cc(C(=S)N2CCCCC2)ccc1OCC(=O)Nc1ccc(F)cc1 | -0.726% (inactive)
Cc1ccc(NC(=O)CN2CCC(NC(=O)c3cccc(F)c3)CC2)cc1C | 4.03% (inactive)
COc1ccc(CCN2C(=O)CSCC2(C)C(=O)Nc2ccc3c(c2)OCCO3)cc1OC (stereo not given) | 2.93% (inactive)
COc1cccc(N2CC(C(=O)Nc3ccc(F)cc3)CC2=O)c1 (stereo not given) | 3.92% (inactive)
CCN1CCN(C(=O)C2CC(=O)N(c3ccc(Cl)cc3)C2)CC1 (stereo not given) | 4.04% (inactive)
CCOc1ccc(/C=N/n2nnnc2N)cc1OCC | 14.9% (inactive)
CC(C)(C)N(Cc1ccccc1)C(=O)COC(=O)C1CCN(c2ccc(C(F)(F)F)cn2)CC1 | 1.79% (inactive)
Cc1cc2oc3ccc(NCCCN4CCOCC4)cc3c(=O)c2cc1C | 3.8% (inactive)
CN1CCN(C(=O)c2cc3sc4ccccc4c3s2)CC1 | 3.61% (inactive)
Cc1ccc(S(=O)(=O)N(C)C)cc1NC(=O)COC(=O)C1CCCC1 | 3.55% (inactive)

SMILES | activity change, negative = toxicity
COC(=O)CN(c1cc(Cl)ccc1OC)S(=O)(=O)c1ccc(OC)c(OC)c1 | 4.16% (inactive)
O=C(NC1CCCC1)c1nc(-c2c(F)cccc2F)oc1-c1ccccc1 | 4.75% (inactive)
Cc1cccc(C)c1OCC(O)Cn1ccnc1C (stereo not given) | 0.445% (inactive)
Cc1cccc(C(=O)OCC(=O)NCc2ccc(Cl)cc2)c1 | 6.43% (inactive)
CN1CCC(=O)N([C@H](COc2ccccc2)Cc2ccccc2)CC1 | -1.58% (inactive)
O=C(Cc1cn(Cc2ccccc2)c2ccccc12)Nc1ccc(Oc2cccnc2)cc1 | 6.03% (inactive)
O=C(Oc1ccccc1)c1ccccc1C(=O)Oc1ccccc1 | 1.83% (inactive)
COc1ccc(NC(=O)c2cc3ccccc3cc2O)cc1 | 5.07% (inactive)
Cc1ccccc1-c1ccc(C2[C@@H]3CN(C(=O)Cc4ccncc4)C[C@H]2N3)cc1 (stereo not given in full) | 3.86% [at 21 µM] (inactive)
COCCNC(=O)C1(C)CCCN(C(=O)c2ccccc2)C1 (stereo not given) | 0.534% (inactive)
CC(C)c1ccc(NC(=O)[C@H](NC(=O)[C@@H]2Cc3ccccc3CN2)c2ccccc2)cc1 | 3.25% (inactive)
COc1ccc(S(=O)(=O)N2CCC(C(=O)N[C@H](C(=O)NCc3ccccc3)C(C)C)CC2)cc1 | -1.57% (inactive)
COc1ccc2c(C)c(CCC(=O)NC3CC3)c(=O)oc2c1C | 4.32% (inactive)
C[C@@H]1CN([C@H](C)CO)C(=O)Cc2cc(NC(=O)C3CC3)ccc2O[C@H]1CN(C)C(=O)Nc1ccccc1 | 6.32% [at 21 µM] (inactive)
CCc1nnc(N2C(=O)c3ccccc3C2(O)c2ccccc2)s1 (stereo not given) | 0.278% (inactive)
O=C(O)CCCCCCCCc1cn(CCc2c[nH]c3ccccc23)nn1 | 1.36% (inactive)
CCN1C(=NCCc2c[nH]c3ccccc23)N[C@@H](c2ccccc2)[C@H](C(=O)OC)[C@H]1C | 3.65% (inactive)
CCOc1ccc2[nH]c3ncccc3c(=O)c2c1 | 10.9% (inactive)
C[C@@H]1CCCCO[C@@H](CN(C)C(=O)C2CCCCC2)[C@H](C)CN([C@H](C)CO)C(=O)c2cc(NC(=O)c3ccncc3)ccc2O1 | 3.35% (inactive)
C[C@@H]1CCCCO[C@@H](CN(C)S(=O)(=O)c2ccc(F)cc2)[C@@H](C)CN([C@@H](C)CO)C(=O)c2cc(NC(=O)c3ccccc3)ccc2O1 | -0.972% (inactive)

SMILES | activity change, negative = toxicity
O=C1Nc2ccccc2C(=O)N(C2CCCC2)C1C(=O)NC1CC1 (stereo not given) | 2.89% (inactive)
CC(C)(C)NC(=O)c1cccc(NC(=O)c2ccc3c(c2)C(=O)N(C(C)(C)C)C3=O)c1 | 7.87% (inactive)
COc1cc(OC)cc(C(=O)Nc2ccc3nc4n(c(=O)c3c2)CCCC4)c1 | 4.55% (inactive)
O=C(c1ccccc1Cc1ccccc1)N1CCN(S(=O)(=O)c2ccccc2)CC1 | -0.548% (inactive)
Cc1cc2oc(=O)cc(Cn3ccnc3)c2cc1Cl | 5.68% (inactive)
COc1ccc2c3c([nH]c2c1)[C@H](CO)N(C(C)=O)CC31CN(C(=O)c2cccc(F)c2)C1 | 1.32% (inactive)
COc1ccc2c3c([nH]c2c1)[C@H](CO)N(C(=O)Nc1cccc(F)c1)CC31CN(S(=O)(=O)c2ccccc2)C1 | -22.3% (inactive)
O=S(=O)(c1cccs1)N1CCN(c2ccnc3cc(Cl)ccc23)CC1 | 1.26% (inactive)
CN(C[C@H](Cc1ccccc1)N(C[C@@H](CC1CCCCC1)N(CCc1ccccc1)N=O)N=O)N=O | 5.21% (inactive)
O=C(C1CCCCC1)N1C[C@H](O)[C@@H](n2cc(C3CC3)nn2)C[C@@H]1c1ccccc1 | 2.27% (inactive)
CCCCCC(=O)N1C[C@@H](O)[C@H](n2cc(COC(=O)c3ccccc3)nn2)C[C@@H]1c1ccc(C)cc1 | 2.72% (inactive)
Cc1noc(C)c1NC(=O)Nc1ccc2c(c1)C(=O)N([C@@H](C)CO)C[C@@H](C)[C@@H](CN(C)C)OCCCC[C@@H](C)O2 | 6.53% (inactive)
CCOC(=O)N1CCC(NCCNC(=O)c2ccc(F)c(F)c2)CC1 | 3.93% (inactive)
C[C@H](NC(=O)C1CCN(S(=O)(=O)c2ccccc2)CC1)C(=O)NCc1cccnc1 | 0.309% (inactive)
COc1ccc(CN2CCC(C(=O)NC(c3ccc4c(c3)OCO4)c3ccccn3)CC2)cc1 (stereo not given) | -3.27% (inactive)
COc1ccc(C2NC(=O)NC(C)=C2C(=O)Nc2cccc(C)c2C)cc1 (stereo not given) | 1.37% (inactive)
CCN(C[C@H]1N[C@@](C)(C(=O)OC)[C@H]2C(=O)N(C)C(=O)[C@@H]12)S(=O)(=O)c1ccc(-c2ccccc2)cc1 | 0.033% (inactive)
CC(C)CCNC(=O)C1CC(c2ccccc2C(F)(F)F)=NO1 (stereo not given) | -2.08% (inactive)
Cc1cccc(N(CC(=O)NC2CC2)S(=O)(=O)c2ccc(Cl)cc2)c1 | 1.14% (inactive)
COc1ccc2c3c([nH]c2c1)[C@@H](CO)N(Cc1ccc(F)cc1)CC31CN(C(=O)NC(C)C)C1 | -0.014% [at 21 µM] (inactive)
